Reference: PubChem BioAssay (EPA / NIEHS)
Active and inactive are the calls of the source. Rule for the calls: active = hit-call score of the fitted dose curve at least 0.9, where 1 is the maximum; inactive = score below 0.9.

Experiments:
[1] = BSK_3C_SRB: Viability Assessment in the BioMAP Diversity Plus: 3C Assay (AID 2283023); conditions: primary human endothelial cells (HUVEC);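 note: fitted both ways against DMSO so a hit may be signal rise or drop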
Summary of the method: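 Human umbilical vein endothelial cells in the 3C system, treated 24 h. Total protein measured by 0.1% sulforhodamine B staining after 10% TCA fixation, read at 560 nm; bidirectional fit versus DMSO.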

[2] = read-out: Matrix Metallopeptidase 1 (MMP1), MMP1 (gene 4312); test: BSK_BE3C_MMP1: BioMAP Diversity Plus: BE3C Assay for Matrix Metallopeptidase 1 (MMP1) Biomarker Activity (AID 2283024); conditions: primary human bronchial epithelial cells; actives raise or lower the signal
Summary of the method: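 ELISA measurement of MMP-1 after 24 h compound exposure of primary human bronchial epithelial cells. Changes in either direction fitted relative to DMSO; parallel SRB staining checked overt cytotoxicity.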

[3] = BSK_3C_Vis: BioMAP Diversity Plus: 3C Assay for Morphology Visualization (AID 2283025); conditions: primary human endothelial cells (HUVEC);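 note: fitted both ways so gain or loss versus DMSO counts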;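 for AC50: light microscopy image of cell morphology used as background control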
Summary of the method: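 Light-microscopy visualization of HUVEC cultures at 24 h post-treatment, with DMSO as baseline for bidirectional fitting.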

[4] = read-out: Pselectin, SELP (gene 6403); test: BSK_4H_Pselectin: BioMAP Diversity Plus: 4H Assay for Pselectin Biomarker Activity (AID 2283026); conditions: primary human endothelial cells (HUVEC); actives raise or lower the signal
Summary of the method: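 ELISA of surface P-selectin on HUVEC, 24 h after dosing, with parallel SRB staining (0.1% after 10% TCA fixation, 560 nm) for overt cytotoxicity. Activity fitted in both directions relative to DMSO.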

[5] = BSK_4H_SRB: Viability Assessment in the BioMAP Diversity Plus: 4H Assay (AID 2283027); conditions: primary human endothelial cells (HUVEC);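 note: cells exposed to compound for 24 h before staining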;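 for AC50: curves fitted both ways versus DMSO so AC50 may be loss or gain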
Summary of the method: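 Cytotoxicity readout: sulforhodamine B (0.1%) staining of total protein after 10% TCA fixation, measured at 560 nm in human umbilical vein endothelium at 24 h. DMSO set the baseline; fitting was bidirectional.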

[6] = BSK_BE3C_SRB: Viability Assessment in the BioMAP Diversity Plus: BE3C Assay (AID 2283028); conditions: primary human bronchial epithelial cells;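 for AC50: fitted both ways so AC50 may mark signal gain or loss versus DMSO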
Summary of the method: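 Human bronchial epithelial primary cells in confluent culture, 24 h after chemical dosing; total protein by 0.1% SRB staining after 10% TCA fixation, read at 560 nm. Bidirectional fitting versus DMSO baseline.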

[7] = read-out: Thrombomodulin, THBD (gene 7056); test: BSK_3C_Thrombomodulin: BioMAP Diversity Plus: 3C Assay for Thrombomodulin Biomarker Activity (AID 2283029); conditions: primary human endothelial cells (HUVEC); actives raise or lower the signal
Summary of the method: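 ELISA measurement of thrombomodulin on HUVEC surface 24 h after chemical dosing; activity fitted in both directions relative to DMSO vehicle.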

[8] = read-out: Urokinase-type plasminogen activator receptor (uPAR), PLAUR (gene 5329); test: BSK_4H_uPAR: BioMAP Diversity Plus: 4H Assay for Urokinase-type plasminogen activator receptor (uPAR) Biomarker Activity (AID 2283030); conditions: primary human endothelial cells (HUVEC); actives raise or lower the signal
Summary of the method: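 Human umbilical vein endothelial cells in the 4H system, 24 h after chemical dosing. Cell-surface uPAR measured by ELISA, fitted in both directions versus DMSO; cytotoxicity checked by SRB total protein in parallel cultures.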

[9] = read-out: Vascular endothelial growth factor receptor 2 (Homo sapiens) (UniProt P35968); test: BSK_4H_VEGFRII: BioMAP Diversity Plus: 4H Assay for Vascular endothelial growth factor receptor 2 (VEGFR2) Biomarker Activity (AID 2283031); conditions: primary human endothelial cells (HUVEC); actives raise or lower the signal
Summary of the method: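 Primary human umbilical vein endothelial cells (4H system), 24 h exposure; cell-surface VEGFR2 measured by ELISA. Bidirectional fitting versus DMSO; cytotoxicity checked in parallel by SRB total-protein staining.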

[10] = read-out: Human Leukocyte Antigen - DR isotype (HLADR), HLA-DRA (gene 3122); test: BSK_BE3C_HLADR: BioMAP Diversity Plus: BE3C Assay for Human Leukocyte Antigen - DR isotype (HLADR) Biomarker Activity (AID 2283032); conditions: primary human bronchial epithelial cells; actives raise or lower the signal
Summary of the method: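 Cell-surface HLA-DR ELISA readout at 24 h after dosing in the BE3C primary human lung bronchial epithelial system; gain or loss of signal against DMSO, with parallel sulforhodamine B staining of total protein for overt cytotoxicity.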

[11] = read-out: Vascular cell adhesion molecule 1 (VCAM1), VCAM1 (gene 7412); test: BSK_4H_VCAM1: BioMAP Diversity Plus: 4H Assay for Vascular cell adhesion molecule 1 (VCAM1) Biomarker Activity (AID 2283033); conditions: primary human endothelial cells (HUVEC); actives raise or lower the signal
Summary of the method: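 VCAM-1 ELISA read 24 h after chemical dosing of HUVEC in the BioMAP 4H system, with gain or loss of signal fitted relative to DMSO. Parallel SRB staining (560 nm) checked overt cytotoxicity.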

[12] = read-out: Interferon-gamma inducible Protein 10 (IP10), CXCL10 (gene 3627); test: BSK_BE3C_IP10: BioMAP Diversity Plus: BE3C Assay for Interferon-gamma inducible Protein 10 (IP10) Biomarker Activity (AID 2283034); conditions: primary human bronchial epithelial cells; actives raise or lower the signal
Summary of the method: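 IP-10 quantified by ELISA in human primary bronchial epithelial cell cultures at 24 hours post-dosing. Gain or loss of signal fitted relative to DMSO; parallel SRB staining assessed overt cytotoxicity.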

[13] = read-out: Monokine induced gamma interferon (MIG), CXCL9 (gene 4283); test: BSK_BE3C_MIG: BioMAP Diversity Plus: BE3C Assay for Monokine induced gamma interferon (MIG) Biomarker Activity (AID 2283035); conditions: primary human bronchial epithelial cells; actives raise or lower the signal
Summary of the method: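 hu bronchial epithelial 1° cells, 24 h cpd; MIG by ELISA; bidirectional fit, DMSO = baseline.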

[14] = read-out: Transforming growth factor beta 1 (TGFb1), TGFB1 (gene 7040); test: BSK_BE3C_TGFb1: BioMAP Diversity Plus: BE3C Assay for Transforming growth factor beta 1 (TGFb1) Biomarker Activity (AID 2283036); conditions: primary human bronchial epithelial cells; actives raise or lower the signal
Summary of the method: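 ELISA readout of TGF-b1 from human lung bronchial epithelial primary cells, taken 24 h post-treatment. Gain or loss of signal fitted relative to DMSO baseline, with parallel SRB staining for overt cytotoxicity.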

[15] = read-out: Plasminogen activator inhibitor-1 (PAI1), SERPINE1 (gene 5054); test: BSK_BE3C_PAI1: BioMAP Diversity Plus: BE3C Assay for Plasminogen activator inhibitor-1 (PAI1) Biomarker Activity (AID 2283037); conditions: primary human bronchial epithelial cells; actives raise or lower the signal
Summary of the method: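 PAI-1 was measured by ELISA in human primary bronchial epithelial cultures 24 h after chemical dosing, with cytotoxicity checked by SRB total-protein staining in parallel cultures. Activity was fitted in both directions relative to DMSO.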

[16] = read-out: urokinase plasminogen activator (uPA), PLAU (gene 5328); test: BSK_BE3C_uPA: BioMAP Diversity Plus: BE3C Assay for urokinase plasminogen activator (uPA) Biomarker Activity (AID 2283038); conditions: primary human bronchial epithelial cells; actives raise or lower the signal
Summary of the method: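 Primary human bronchial epithelial cells, uPA measured by ELISA 24 h after dosing. Bidirectional change relative to DMSO; cytotoxicity checked in parallel cultures by sulforhodamine B total-protein staining.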

[17] = read-out: Urokinase-type plasminogen activator receptor (uPAR), PLAUR (gene 5329); test: BSK_BE3C_uPAR: BioMAP Diversity Plus: BE3C Assay for Urokinase-type plasminogen activator receptor (uPAR) Biomarker Activity (AID 2283039); conditions: primary human bronchial epithelial cells; actives raise or lower the signal
Summary of the method: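 uPAR levels were measured by ELISA after 24 h compound treatment of primary human bronchial epithelial cells, fitted in both directions relative to DMSO. Parallel SRB staining served as the cytotoxicity read-out.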

[18] = read-out: Interleukin-6 (IL6), IL6 (gene 3569); test: BSK_CASM3C_IL6: BioMAP Diversity Plus: CASM3C Assay for Interleukin-6 (IL6) Biomarker Activity for (AID 2283040); conditions: primary human coronary artery smooth muscle cells; actives raise or lower the signal
[19] = read-out: Tissue plasminogen activator (tPA), PLAT (gene 5327); test: BSK_BE3C_tPA: BioMAP Diversity Plus: BE3C Assay for Tissue plasminogen activator (tPA) Biomarker Activity (AID 2283041); conditions: primary human bronchial epithelial cells; actives raise or lower the signal
Summary of the method: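 tPA measured by ELISA 24 h after dosing human primary bronchial epithelial cells (BE3C system). Changes in either direction were fitted against DMSO. Parallel cultures were stained with SRB to flag overt cytotoxicity.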

[20] = read-out: Interleukin-8 (IL8), CXCL8 (gene 3576); test: BSK_CASM3C_IL8: BioMAP Diversity Plus: CASM3C Assay for Interleukin-8 (IL8) Biomarker Activity (AID 2283042); conditions: primary human coronary artery smooth muscle cells; actives raise or lower the signal;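 note: IL-8 protein level quantified by ELISA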

Measured: AC50

O=C(O)c1cccc(Oc2ccccc2)c1
inactive: all assays above

CC(=O)OCCC(C)C
inactive: all assays above

O=C1CCCCCN1
inactive: all assays above

NC(=O)NO
inactive: all assays above

Clc1nc(Cl)c(Cl)c(Cl)c1Cl
active: [3] 37.5 µM | [4] 30.2 µM | [10] 26.4 µM | [11] 20 µM
inactive: all other assays above

O=C(O)CC(O)C(=O)O (stereo unspecified)
not listed: [1]
inactive: all other assays above

CCCCC(CC)COC(=O)c1ccc(C(=O)OCC(CC)CCCC)cc1 (stereo unspecified)
not listed: [2]
inactive: all other assays above

CC(C)CCCCCCOC(=O)c1ccc(C(=O)OCCCCCCC(C)C)c(C(=O)OCCCCCCC(C)C)c1
inactive: all assays above

C[C@](N)(Cc1ccc(O)c(O)c1)C(=O)O
inactive: all assays above

CCCCCCCCO
not listed: [1]
inactive: all other assays above

CC(O)CN(CCN(CC(C)O)CC(C)O)CC(C)O (stereo unspecified)
inactive: all assays above

CC(=O)OC[C@H]1O[C@@](COC(C)=O)(O[C@H]2O[C@H](COC(C)=O)[C@@H](OC(C)=O)[C@H](OC(C)=O)[C@H]2OC(C)=O)[C@@H](OC(C)=O)[C@@H]1OC(C)=O
inactive: all assays above

On1ccccc1=S
active: [1] 29.7 µM | [2] 10.9 µM | [3] 38.4 µM | [4] 11.8 µM | [5] 14.8 µM | [6] 9.28 µM | [7] 5.96 µM | [8] 19.8 µM | [10] 3.31 µM | [11] 14.8 µM | [12] 3.8 µM | [13] 5.25 µM | [14] 5.47 µM | [15] 3.45 µM | [16] 5.4 µM | [17] 9.61 µM | [18] 32.2 µM | [19] 3.55 µM
inactive: [20]
